Measured values from the supplement of paper PMC10681739.

target: T1, ETS1 (UniProt P14921); assay: ETS1 binding intensity (PBM fluorescence), ETS1 alone (arbitrary fluorescence units); higher = stronger binding; conditions: ETS1 concentration 1 nM; RUNX1 concentration 0 nM
T1 sequence: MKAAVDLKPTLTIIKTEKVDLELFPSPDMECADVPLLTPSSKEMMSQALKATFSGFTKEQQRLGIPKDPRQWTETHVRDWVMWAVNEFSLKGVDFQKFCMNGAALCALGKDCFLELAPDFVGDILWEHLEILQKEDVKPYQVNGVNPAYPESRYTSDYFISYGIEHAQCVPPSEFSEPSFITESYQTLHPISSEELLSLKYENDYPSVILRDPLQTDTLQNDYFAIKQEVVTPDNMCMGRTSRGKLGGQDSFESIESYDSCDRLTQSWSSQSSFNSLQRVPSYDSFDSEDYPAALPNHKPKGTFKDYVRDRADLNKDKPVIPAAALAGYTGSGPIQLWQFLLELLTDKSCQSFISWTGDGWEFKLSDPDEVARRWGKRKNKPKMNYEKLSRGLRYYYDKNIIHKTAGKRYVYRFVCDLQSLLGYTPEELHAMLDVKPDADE

Sequence | ETS1 binding intensity
GCAAGGCAACAGGAAATTGTGGGGAAATTTTAAAAA | 3930
ACACCCCAGGCAGGATGTGGTAGGGGTTGCCCCAGA | 2740
TAGGCAGGCAGGATGTGCCTATAAGCCACATGAATG | 1930
AGCGCGCCGCCGACCGGATGCGGGAACTGGGCTCGG | 11800
CCGCTTCCTTAGAGGTTAAGTGGTGGTGGTTCAGTT | 473
CACTCCCCGCATCCGGTCTGCGGCGCGCTCGGGGCC | 3830
TCTGGAGAAGCAGGATGTGGTTTGCAAGAGGCTTGC | 4750
CTAAGCAGAGGCCGGAAGCGGTGGTTTTTAGCGGCT | 10200
CTCACCCCTGGAGGATGTGGGTTTCCAGGCTGACAG | 836
TGCCACCTGCTTCCTGCCTGTGTAGCCACAAGGGAC | 783
GAAGCGATATTTCCTCCTGGGGTTGACCGCCCCGTG | 492
GCCCCAGCGTTTCCTCTTACCCACAATGCCCCGCCC | 794
TGCCTCCTCGTCACAGGATGTGGTCGCTGCACCCTG | 5200
ACTTCACTTCCCAACCTCCCCTGTGGTTAGGTGTGG | 365
GAGGAAGAGTCTTCCTGTAACCACTAGAGGGCGCTG | 592
CATGGGACCCGGAAGTGTGTGGTAAAGCGCCGGGGC | 3590
GCAGCTGCAAACAGGAAACCACAGCAGCGTAGCGGA | 2910
GTGCTCCTCGCTTCCTCCGCGGTCTTCCGAGCGGTC | 465
TGAGGAGAGCGAGGAAGTGGTTTTCTCTTCGCACAG | 691
GGGGGCGGAAGTTTCGGTGCATTGTGGGTTCTCCTG | 1260

Sequence | ETS1 binding intensity
GGGGCAGGAAGTGGAGGTTTGAAGTGGTTTAGAGTA | 1740
AACTTCCTCCGCGCGGGGCCACTGCTACCACAAAGG | 373
AGAAGCTGCACCCGGAAATGAAACCACCAGGACCTC | 4630
TCTTCTTCCTCCCCCACCCCAAAAGCCACAGGTGAC | 492
AAAACAACTCCAGGATGTGGTTTTACTCAGAATGTA | 1310
ACAGATCCAAGGAAGCATATCCCGCAAGCAACTGTT | 460
GTTGGGCTTTGAGGATGTGGGTTCTAGAAGTTTACA | 928
CAGGCCTTTCCTGCTATCGTTTGTGGTTTGAGCAGT | 429
TCCTGTAGTTTCCGGCTGAAGTGGTAAGGTTTTTGA | 845
CCTGTACGGAAGCTACTCTGGTTTCATGTGGTTTCA | 441
GCAAACAGCACATCCGGTGTGGTCGACGGGTCCTCC | 5820
ACCTTCTGTTCCCTTCCTCAGACCGCAGGCGAGATG | 367
CCCGCTACACAAGGCGGATGTGGTACCCTCACTTGT | 3810
CTTCTTTCCAGAGGATGTGGCTTCAGCGGGAGAGCT | 1250
CGTGTGGGAGGCCGGAAGTTGCGGCTTCATTACTCG | 20400
CCACTGCCGGAAGGGGAACTGTGGGGGTGCGCGAGT | 1110
GAGCAAACGGAGGCAGGAAGTGGTTATGTAACTTCA | 7030
TGGAGTGGAGGAAGTGGTGTTACCACAGCTCAGAGG | 1050
GGCGCGGGCTGCTTCCGGTCTGCGGGCCTGAGGAGG | 5650
GATACAGTGCTCAGGAAACCACATGAAACCAGAGTA | 451
